Assay outcomes deposited in PubChem by several laboratories.
Compounds with a hit are over-represented: about 2.2% of the library has one in this group of screens.
CHO-K1 Ca PAM: nonselective calcium activators in parental CHO-K1 cells, primary screen, counter-screen for M1 PAM project, cell-based, Fluo-8 calcium fluorescence, full deck, 1536-well; ATP EC20; 0% at ATP EC20, 100% at ATP max; activation, % at 3 µM; 360,000 compounds, 0.02% hits;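 active = activation above the run cutoff, the mean activation of all test compounds plus 3 SD, cut at about 40% in these data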;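 note: peak over basal fluorescence ratio in a 140 s read after ATP addition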
ANO1 activ: TMEM16A chloride channel activators or potentiators, primary screen, cell-based, HTS | Anoctamin-1 (Mus musculus), Q8BHY3 | HEK293 TMEM16A/YFP-H148Q/I152L, iodide quench fluorescence; active compounds read low | B-score at 10 µM | 340,000 compounds, 0.3% hits;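 active = fluorescence-ratio B-score plate-corrected deviation score at least 3 library SD below zero, with starting fluorescence score within 5 deviations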;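 note: channel opened by trigger with iodide after compound preincubation; score built on the fluorescence ratio of max minus min over baseline; more negative score means more quench and so TMEM16A activation or potentiation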
CHO-K1 Ca antag: counter-screen for M1 antagonists: effect in parental CHO-K1 cells. ATP-induced calcium, Fluo-8 fluorescence. inhibition, % at 3 µM. 360,000 compounds, 0.6% hits;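 active = inhibition above a per-plate cutoff, the plate's mean sample inhibition plus 3 SD, cut at about 24% in these data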
TMEM16A inh: TMEM16A chloride channel inhibitors, primary screen, cell-based, HTS. AID 588511, 2011. Anoctamin-1 (Mus musculus), Q8BHY3. 310,000 compounds, 1.2% hits. HEK293 TMEM16A/YFP iodide influx fluorescence, ionomycin. normalized B-score (activity score, 25-100; higher = stronger inhibition) at 10 µM;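 active = ratio plate-corrected score three or more library SD toward inhibition, starting fluorescence score within five deviations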;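 note: score derived from kinetic fluorescence span divided by baseline fluorescence per well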
CHO-K1 Ca ag: counter-screen for M1 agonists: effect in parental CHO-K1 cells; Fluo-8 calcium fluorescence; scaled to maximal ATP response, vehicle zero; 360,000 compounds, 0.48% hits; activation, % at 3 µM; in the data active = activation above about 15%;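 note: untransfected CHO-K1 host cells lacking M1 receptor as counterscreen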
NTR1 agonist: agonists of human NTR1, primary screen, imaging, U2OS cells, beta-arrestin-GFP, high content. 330,000 compounds, 0.17% hits. activation, % at 20 µM. NTR1-U2OS beta-arrestin-GFP spot imaging, agonist mode. Neurotensin receptor type 1 (Homo sapiens), P30989;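 active = activation at or above 40% of the spot to cytoplasm intensity ratio, with at least 20 cells analyzed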
Hits are given with their value; n = inactive; x = not tested or not shown.

SMILES	CHO-K1 Ca PAM	ANO1 activ	CHO-K1 Ca antag	TMEM16A inh	CHO-K1 Ca ag	NTR1 agonist
O=C1C(CCCNC(=S)NCc2ccccc2)NC(=S)N1Cc1ccccc1 (stereo not given)	n	n	n	n	19.1	n
O=C(Cc1c(F)cccc1Cl)c1ccc(O)cc1O	n	n	n	n	n	n
CCS(=O)(=O)Nc1cccc(C2=NN(S(C)(=O)=O)C(c3ccccc3)C2)c1 (stereo not given)	n	-9.7	n	n	n	n
O=C(O)C1(C(=O)O)CCC2(CCCCC2)CC1	n	x	n	x	n	x
CCC/C=C/c1ccc(CN2C(C(C)C)C(=O)N(Cc3cn(CCC4OCCO4)nn3)CCS2(=O)=O)cc1 (stereo not given)	n	x	n	x	n	x
COc1ccccc1CNc1nc(NCc2ccccc2F)c2sccc2n1	n	x	27.7	x	16.5	x
Cc1c(-n2c(-c3ccccc3)nc3ccccc3c2=O)c(=O)n(-c2ccccc2)n1C	n	n	n	n	20.6	n
CC(=O)c1cccc(-c2ccnc3c2CC(C(=O)NCc2cccs2)O3)c1 (stereo not given)	n	x	n	x	n	x
CCOC(=O)c1cnc2c(cnn2C)c1NCCCN(C)C	n	n	32.9	n	n	n
Cc1ccc(N2C(=O)C3N=NN(CC(=O)N4N=C(c5ccccc5)CC4c4ccccc4)C3C2=O)cc1 (stereo not given)	n	n	24	n	n	n
COc1ccccc1C(c1nnnn1CCc1ccccc1)N1CCN(c2ccccc2)CC1 (stereo not given)	n	n	n	n	n	n
CCOc1ccc(C(=O)Nc2cc(-c3nc4ccccc4[nH]3)ccc2C)cc1[N+](=O)[O-]	n	n	n	n	n	n
CCN1C(=O)[C@@H]2[C@@H]3CN(S(=O)(=O)c4ccc(C)cc4)[C@@H](c4ccccc4F)[C@@H]3C(=O)C[C@@H]2C1=O	n	x	n	x	n	x
COc1ccc(OC)c(CN2CCN(C(=O)c3ccc(C)c(S(=O)(=O)Nc4ccccc4OC)c3)CC2)c1	n	n	n	x	n	x
NC(=O)c1ccsc1NC(=O)COC(=O)/C=C/c1ccccc1[N+](=O)[O-]	n	n	n	x	18.0	n
C#CCOCCOCCOCCNc1nc(N2CCN(C(=O)[C@H](CCC(=O)O)n3cc([C@@H](N)CC(N)=O)nn3)CC2)nc(N2CCN(C(=O)[C@H](CCC(=O)O)n3cc([C@@H](N)CC(N)=O)nn3)CC2)n1	n	x	n	x	n	n
CC(OC(=O)c1c2c(nc3ccccc13)/C(=C\c1ccc3c(c1)OCO3)CCC2)C(=O)Nc1ccc(S(N)(=O)=O)cc1 (stereo not given)	n	n	n	x	n	x
Cc1oc2ccc(OS(C)(=O)=O)cc2c1C(=O)OC(C)C	n	n	n	n	n	n
O=c1c2ccccc2ncn1-c1ccc([N+](=O)[O-])cc1[N+](=O)[O-]	n	n	n	n	19	n
COc1ccc(-c2ccc3oc(-c4ccc(OC)cc4)c(-c4ccc(OC)cc4)c3c2)cc1	n	n	n	n	n	n
NC(=O)COC(=O)c1ccccc1OCc1ccc(Cl)cc1	n	-25	n	n	n	n
Cc1ccc(-c2noc(Cn3nc(C(=O)O)c4ccccc4c3=O)n2)cc1	n	n	n	n	n	n
C/C(CS(=O)(=O)c1ccc(Cl)c(Cl)c1)=N/NC(N)=S	n	-8.52	n	n	n	n
CC(C)(C)c1ccc(CC(=O)N2CCC2(C)C(=O)Nc2cnc3ccccc3c2)cc1 (stereo not given)	n	x	n	x	n	x
CC(C)(C)C1CCc2onc(C(=O)Nc3cnn(Cc4ccc(F)cc4)c3)c2C1 (stereo not given)	n	n	n	n	n	n
SMILES	CHO-K1 Ca PAM	ANO1 activ	CHO-K1 Ca antag	TMEM16A inh	CHO-K1 Ca ag	NTR1 agonist
Cc1ccc(S(=O)(=O)N(C)C[C@@H]2OCCCC[C@H](C)Oc3ccc(NC(=O)Nc4ccc(F)cc4)cc3C(=O)N([C@H](C)CO)C[C@H]2C)cc1	n	x	25.7	x	n	x
Cc1ccc2c(c1)nnn2C1CCN(S(C)(=O)=O)CC1	n	n	23.9	n	n	n
CC(C)(C)OC(=O)NCCc1nnc(SCC(=O)Nc2ccc(Br)cc2)o1	n	n	n	n	28.6	n
CC1=NN(c2ccccc2)C(=O)/C1=C/N(C)C	n	n	n	n	n	n
CN(C)c1ccc(O)c2c1CC1CC3[C@@H](N(C)C)C(=O)C(C(N)=O)C(=O)[C@]3(O)C(=O)C1C2=O (stereo not given in full)	n	-9.38	n	x	n	n
O=C1CSCc2nc3ccccc3n21	n	n	n	x	n	x
